Source: PubChem BioAssay (NCI)
The panel holds about 79,000 compounds, 15% with a hit somewhere; the sample as a whole holds those more often. Unmarked numbers belong to inactive results. Calls of active or inactive are those of the source. Rule as the data show it: active = growth inhibition above about 70%; inactive = the rest.

Experiments:
[1] = NCI Yeast Anticancer Drug Screen. Data for the rad50 strain (AID 155);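 also: 0% = growth of vehicle-only cultures of the same strain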; details: S. cerevisiae rad50 strain growth inhibition, active compounds read high
Summary of the method: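 Readout: growth inhibition relative to vehicle-treated cultures. Compound exposure was carried out in a genetically defined yeast strain deficient in DNA damage repair.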

[2] = NCI Yeast Anticancer Drug Screen. Data for the mec2-1 strain (AID 157); details: S. cerevisiae mec2-1 strain, active compounds read high
Summary of the method: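 Readout is yeast growth inhibition, normalised to vehicle-treated controls, in the mec2-1 strain exposed to compound.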

[3] = NCI Yeast Anticancer Drug Screen. Data for the sgs1 mgt1 strain (AID 161);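 also: 0% = growth of cultures given vehicle only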; details: S. cerevisiae sgs1 mgt1 strain, active compounds read high
Summary of the method: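 This yeast growth screen uses a strain with defined DNA-repair lesions; compound-treated growth is compared with vehicle-treated growth.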

[4] = NCI Yeast Anticancer Drug Screen. Data for the cln2 rad14 strain (AID 165);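 also: 0% = growth equal to vehicle treated cultures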; details: S. cerevisiae cln2 rad14 strain, active compounds read high
Summary of the method: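 Relative to vehicle controls, growth inhibition of compound-treated cln2 rad14 yeast was recorded.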

[5] = NCI Yeast Anticancer Drug Screen. Data for the bub3 strain (AID 167); details: S. cerevisiae bub3 mutant strain, active compounds read high
Summary of the method: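 Readout: yeast growth inhibition, expressed relative to vehicle-only wells. The test organism is a mutant strain from a panel with lesions in DNA repair or checkpoint genes.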

[6] = NCI Yeast Anticancer Drug Screen. Data for the mlh1 rad18 strain (AID 175); details: S. cerevisiae mlh1 rad18 strain growth inhibition, active compounds read high
Summary of the method: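 Test agents were incubated with a yeast strain of defined genotype (DNA damage repair defect). Inhibition of growth was derived by comparison with vehicle-exposed cultures.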

[7] = at 5.0 µM (retest, dose inferred, filed as 0.5)
[8] = at 50.0 µM (retest, dose inferred, filed as 5.0)

SMILES	growth inhibition [1, 7]	growth inhibition [1, 8]	growth inhibition ([1]; at 50.0 µM)	growth inhibition [2, 7]	growth inhibition [2, 8]	growth inhibition ([2]; at 50.0 µM)	growth inhibition [3, 7]	growth inhibition [3, 8]	growth inhibition ([3]; at 50.0 µM)	growth inhibition [4, 7]	growth inhibition [4, 8]	growth inhibition ([4]; at 50.0 µM)	growth inhibition [5, 7]	growth inhibition [5, 8]	growth inhibition ([5]; at 50.0 µM)	growth inhibition [6, 7]	growth inhibition [6, 8]	growth inhibition ([6]; at 50.0 µM)
O=[N+]([O-])c1ccc(S(=O)(=O)N/N=C/C=C/c2ccccc2)cc1	6%	13%	71% (active)	2%	17%	37%	4%	14%	87.5% (active)	-4%	16%	48.3%	6%	36%	48.6%	6%	39%	75.5% (active)
Cn1c(=O)nc2n(-c3ccc(Cl)cc3)c3cc(Cl)ccc3nc-2c1=O	7%	20%	20.6%	4%	9%	24.1%	9%	15%	7.8%	15%	20%	16.9%	17%	18%	-6.9%	7%	20%	77% (active)
Nc1ccccc1N=Nc1c(S(=O)(=O)O)cc2cc(S(=O)(=O)O)cc(O)c2c1O	17%	23%	-24%	3%	5%	-10.9%	-3%	11%	-27.6%	34%	-10%	27.9%	17%	12%	-33.5%	5%	7%	-33.9%
COc1ccc(Cc2c3ccccc3cc[n+]2C)cc1Oc1ccc(Cc2c3ccccc3cc[n+]2C)cc1	2%	87% (active)	51.5%	-1%	92% (active)	43.8%	2%	93% (active)	76.5% (active)	-14%	84% (active)	-26.7%	-2%	96% (active)	40.9%	-2%	96% (active)	85.9% (active)
O[Si](O)(c1ccccc1)c1ccccc1	13%	92% (active)	96.2% (active)	7%	92% (active)	93% (active)	10%	92% (active)	95.8% (active)	0%	88% (active)	90.2% (active)	-2%	94% (active)	95.6% (active)	12%	95% (active)	95.8% (active)
COC(=O)[C@H]1[C@@H](C(C)C)O[C@@H](C(C)C)O[C@H]1C(F)(F)F	-1%	2%	86.7% (active)	-13%	-25%	92.5% (active)	-14%	-10%	86.6% (active)	-15%	1%	88.5% (active)	-30%	1%	88.7% (active)	-15%	-13%	84.4% (active)
Brc1cccc[n+]1Cc1cc2ccccc2c2ccccc12	0%	91% (active)	97.2% (active)	32%	74% (active)	97.5% (active)	0%	88% (active)	98.6% (active)	-5%	70% (active)	94.5% (active)	-12%	91% (active)	97.5% (active)	1%	88% (active)	97.9% (active)
O=C1C=C(c2cccc(-c3ccccc3)c2)CCC1	2%	94% (active)	93.5% (active)	-2%	96% (active)	95.3% (active)	-5%	92% (active)	97.2% (active)	2%	92% (active)	95.8% (active)	2%	87% (active)	96.3% (active)	-1%	92% (active)	96.4% (active)
Cc1ccc(S(=O)/C=C/S(=O)(=O)c2ccc(C)cc2)cc1 (configuration not stated)	99% (active)	99% (active)	99.3% (active)	99% (active)	100% (active)	99.6% (active)	100% (active)	100% (active)	99.5% (active)	98% (active)	100% (active)	99.5% (active)	99% (active)	100% (active)	99.6% (active)	100% (active)	100% (active)	99.5% (active)
